The record followed here is article PMC12864922, “TDP-43 directly inhibits mRNA accumulation in neurites through modulation of mRNA stability”.

To fix the notation:
B1: ENSMUSG00000042529.290|Kcnj12 (ssRNA)
RNA: GGGAGUUCUACAGUCCGACGAUCGCUUCGAUAUCCGCAUGCUAGGCACCUGUCAUUCUUUCUGAGUAGGUGGGCCUGUAUCCAGAGCAGGGUCUAGGGGCUCCUGCUCCCGGCUCAUCUCAGUGGCCUGAAGCAUUCAAAACUCUAGCCAGCCCCAUCCUCCUCCCUGCCAGAAUGGUCCAGUCCCUGGGCCCUGCUGGAGAGCAGCUCAAACUGCCUUUCAUCUCUGCCAAAGGCAGGCAGAUGCUGUAUUUUCAAAUUCUCCUGCCCUCUUUUCCCCUUUUUCCCUGUAUUUAUUUAUUGCCUCUUGCGGUCGCACUAGUGUGGAAUUCUCGGGUGUCAAGG
B2: ENSMUSG00000042529.416|Kcnj12 (ssRNA)
RNA: GGGAGUUCUACAGUCCGACGAUCGCUUCGAUAUCCGCAUGCUAGUGUGUGUGUGUGUGUGUGUGUGUGUGUGUGUGUGAACAUGUGUGAGGGUGUGGAGGUCCCAGGGUGUGUGUAUGUGAAUGUCAGUGGCUUGGGUGCUGUGUGGAGAGAGAGAGAGAGAGAGAGAGAGAGAGAGAGAGAGAGAGAGAGAGAGAGCUGCACAGGAUGAAGCAGCUGCCCUGAGCCCAUCUGGUGCUGUGCACCUGGUCCUUGUCCAGCCGAGGGCCUGGGGGCAGAAGAACACACCAUAGGGAGGCCCUUGCUCUUGCGGUCGCACUAGUGUGGAAUUCUCGGGUGUCAAGG
B3: ENSMUSG00000042529.424|Kcnj12 (ssRNA)
RNA: GGGAGUUCUACAGUCCGACGAUCGCUUCGAUAUCCGCAUGCUAGUGUGGAGGUCCCAGGGUGUGUGUAUGUGAAUGUCAGUGGCUUGGGUGCUGUGUGGAGAGAGAGAGAGAGAGAGAGAGAGAGAGAGAGAGAGAGAGAGAGAGAGAGCUGCACAGGAUGAAGCAGCUGCCCUGAGCCCAUCUGGUGCUGUGCACCUGGUCCUUGUCCAGCCGAGGGCCUGGGGGCAGAAGAACACACCAUAGGGAGGCCCUUGUAUGGGUGUCUGCCCUAUGUGAGGUCAUAGAAUGUUAAAUCUAUUUUACUCUUGCGGUCGCACUAGUGUGGAAUUCUCGGGUGUCAAGG
B4: ENSMUSG00000042529.423|Kcnj12 (ssRNA)
RNA: GGGAGUUCUACAGUCCGACGAUCGCUUCGAUAUCCGCAUGCUAGUGAGGGUGUGGAGGUCCCAGGGUGUGUGUAUGUGAAUGUCAGUGGCUUGGGUGCUGUGUGGAGAGAGAGAGAGAGAGAGAGAGAGAGAGAGAGAGAGAGAGAGAGAGAGAGCUGCACAGGAUGAAGCAGCUGCCCUGAGCCCAUCUGGUGCUGUGCACCUGGUCCUUGUCCAGCCGAGGGCCUGGGGGCAGAAGAACACACCAUAGGGAGGCCCUUGUAUGGGUGUCUGCCCUAUGUGAGGUCAUAGAAUGUUAAAUCUCUCUUGCGGUCGCACUAGUGUGGAAUUCUCGGGUGUCAAGG
B5: ENSMUSG00000042529.419|Kcnj12 (ssRNA)
RNA: GGGAGUUCUACAGUCCGACGAUCGCUUCGAUAUCCGCAUGCUAGUGUGUGUGUGUGUGUGAACAUGUGUGAGGGUGUGGAGGUCCCAGGGUGUGUGUAUGUGAAUGUCAGUGGCUUGGGUGCUGUGUGGAGAGAGAGAGAGAGAGAGAGAGAGAGAGAGAGAGAGAGAGAGAGAGAGAGCUGCACAGGAUGAAGCAGCUGCCCUGAGCCCAUCUGGUGCUGUGCACCUGGUCCUUGUCCAGCCGAGGGCCUGGGGGCAGAAGAACACACCAUAGGGAGGCCCUUGUAUGGGUGUCUGCCCUAUCUCUUGCGGUCGCACUAGUGUGGAAUUCUCGGGUGUCAAGG
B6: ENSMUSG00000042529.418|Kcnj12 (ssRNA)
RNA: GGGAGUUCUACAGUCCGACGAUCGCUUCGAUAUCCGCAUGCUAGUGUGUGUGUGUGUGUGUGUGUGAACAUGUGUGAGGGUGUGGAGGUCCCAGGGUGUGUGUAUGUGAAUGUCAGUGGCUUGGGUGCUGUGUGGAGAGAGAGAGAGAGAGAGAGAGAGAGAGAGAGAGAGAGAGAGAGAGAGAGCUGCACAGGAUGAAGCAGCUGCCCUGAGCCCAUCUGGUGCUGUGCACCUGGUCCUUGUCCAGCCGAGGGCCUGGGGGCAGAAGAACACACCAUAGGGAGGCCCUUGUAUGGGUGUCUGCUCUUGCGGUCGCACUAGUGUGGAAUUCUCGGGUGUCAAGG
B7: ENSMUSG00000042529.421|Kcnj12 (ssRNA)
RNA: GGGAGUUCUACAGUCCGACGAUCGCUUCGAUAUCCGCAUGCUAGUGUGAACAUGUGUGAGGGUGUGGAGGUCCCAGGGUGUGUGUAUGUGAAUGUCAGUGGCUUGGGUGCUGUGUGGAGAGAGAGAGAGAGAGAGAGAGAGAGAGAGAGAGAGAGAGAGAGAGAGAGCUGCACAGGAUGAAGCAGCUGCCCUGAGCCCAUCUGGUGCUGUGCACCUGGUCCUUGUCCAGCCGAGGGCCUGGGGGCAGAAGAACACACCAUAGGGAGGCCCUUGUAUGGGUGUCUGCCCUAUGUGAGGUCAUAGCUCUUGCGGUCGCACUAGUGUGGAAUUCUCGGGUGUCAAGG
B8: ENSMUSG00000042529.420|Kcnj12 (ssRNA)
RNA: GGGAGUUCUACAGUCCGACGAUCGCUUCGAUAUCCGCAUGCUAGUGUGUGUGUGAACAUGUGUGAGGGUGUGGAGGUCCCAGGGUGUGUGUAUGUGAAUGUCAGUGGCUUGGGUGCUGUGUGGAGAGAGAGAGAGAGAGAGAGAGAGAGAGAGAGAGAGAGAGAGAGAGAGAGCUGCACAGGAUGAAGCAGCUGCCCUGAGCCCAUCUGGUGCUGUGCACCUGGUCCUUGUCCAGCCGAGGGCCUGGGGGCAGAAGAACACACCAUAGGGAGGCCCUUGUAUGGGUGUCUGCCCUAUGUGAGGCUCUUGCGGUCGCACUAGUGUGGAAUUCUCGGGUGUCAAGG
B9: ENSMUSG00000042529.417|Kcnj12 (ssRNA)
RNA: GGGAGUUCUACAGUCCGACGAUCGCUUCGAUAUCCGCAUGCUAGUGUGUGUGUGUGUGUGUGUGUGUGUGUGAACAUGUGUGAGGGUGUGGAGGUCCCAGGGUGUGUGUAUGUGAAUGUCAGUGGCUUGGGUGCUGUGUGGAGAGAGAGAGAGAGAGAGAGAGAGAGAGAGAGAGAGAGAGAGAGAGAGAGCUGCACAGGAUGAAGCAGCUGCCCUGAGCCCAUCUGGUGCUGUGCACCUGGUCCUUGUCCAGCCGAGGGCCUGGGGGCAGAAGAACACACCAUAGGGAGGCCCUUGUAUGGGCUCUUGCGGUCGCACUAGUGUGGAAUUCUCGGGUGUCAAGG
B10: ENSMUSG00000042529.422|Kcnj12 (ssRNA)
RNA: GGGAGUUCUACAGUCCGACGAUCGCUUCGAUAUCCGCAUGCUAACAUGUGUGAGGGUGUGGAGGUCCCAGGGUGUGUGUAUGUGAAUGUCAGUGGCUUGGGUGCUGUGUGGAGAGAGAGAGAGAGAGAGAGAGAGAGAGAGAGAGAGAGAGAGAGAGAGAGCUGCACAGGAUGAAGCAGCUGCCCUGAGCCCAUCUGGUGCUGUGCACCUGGUCCUUGUCCAGCCGAGGGCCUGGGGGCAGAAGAACACACCAUAGGGAGGCCCUUGUAUGGGUGUCUGCCCUAUGUGAGGUCAUAGAAUGUUCUCUUGCGGUCGCACUAGUGUGGAAUUCUCGGGUGUCAAGG

The full ranking holds about 9,900 sequences; the median of “r (bound/input frequency ratio)” is about 0.7, and the highest 2% start at about 6.5. The sample holds the highest values, similar sequences and a random draw of the others, so the mix is not that of the screen.

TDP-43, sequence (Q13148 whole entry): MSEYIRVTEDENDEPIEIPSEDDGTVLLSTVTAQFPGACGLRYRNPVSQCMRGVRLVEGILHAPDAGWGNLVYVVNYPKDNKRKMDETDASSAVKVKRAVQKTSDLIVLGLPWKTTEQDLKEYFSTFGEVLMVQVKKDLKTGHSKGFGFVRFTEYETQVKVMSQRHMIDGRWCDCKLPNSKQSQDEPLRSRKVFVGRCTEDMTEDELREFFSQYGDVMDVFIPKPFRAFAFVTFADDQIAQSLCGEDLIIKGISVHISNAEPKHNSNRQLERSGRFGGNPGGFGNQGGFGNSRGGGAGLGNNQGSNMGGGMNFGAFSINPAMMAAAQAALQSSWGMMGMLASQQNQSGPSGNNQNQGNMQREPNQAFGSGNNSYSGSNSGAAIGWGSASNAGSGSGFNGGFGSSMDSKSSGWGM

This experiment has as its target TDP-43 (Homo sapiens, UniProt Q13148 1-414). The experiment in a line: RNA Bind-n-Seq with designed 260-mer pool; 25 mM Tris-HCl, 150 mM KCl, 3 mM MgCl2, BSA (printed 500 mg/mL), 20 units/mL SUPERase IN; pH not stated; 500 nM RNA pool, 1 h, 4 C; TDP-43 5, 50, 500 nM; high values mean tight binding. Conditions: protein: recombinant; tags: SBP (GST cleaved off with PreScission; pGEX-GST-SBP). The method, boiled down: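 For each oligo, R gives binding as its mapped-read-normalized abundance after pulldown divided by its abundance in input. Bead-captured SBP-tagged TDP-43 (5, 50 or 500 nM) was incubated with 500 nM of an in vitro-transcribed 260-nt 3′ UTR oligo pool for 1 h at 4 °C in 25 mM Tris-HCl, 150 mM KCl, 3 mM MgCl2, BSA and SUPERase IN on streptavidin beads. Washed, biotin-eluted RNA was reverse transcribed, PCR-amplified and sequenced.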
For the molecule B1, the binding signal was 1.04 R (bound/input frequency ratio).
With B2 the figure was 6.11 R (bound/input frequency ratio).
As for B3, the figure is 5.67 R (bound/input frequency ratio); as for B4, 7.6 R (bound/input frequency ratio).
As for B5, the figure is 6.65 R (bound/input frequency ratio).
For the molecule B6, the binding signal was 6.38 R (bound/input frequency ratio).
B7: the binding signal is 6.04 R (bound/input frequency ratio).
As for B8, the binding signal was 6.59 R (bound/input frequency ratio).
As for B9, the figure is 5.22 R (bound/input frequency ratio); as for B10, 6.32 R (bound/input frequency ratio).
